Results taken from the supplement of paper PMC6555819.

These sequences were tested on LXRb:RXRa (NR concentration 270 nM, RXRa partner concentration 90 nM) (assay: PBM binding z-score (relative to random genomic background probes); higher = stronger binding; sequences stand for … in GC…GCGATTGACAGCGTAGAATGAAGG).
How it was run: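 Random background probes are the reference for binding z-scores. These scores derive from regression-normalized fluorescence on custom Agilent 4×180K protein-binding microarrays incubated 1 h with ligand-free nuclear receptor dimers. Binding was detected with antibodies against each partner (one per run).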
CGATCTAGGTCACCAGGACAGTGAAGAGGTTGGA was tested, and the PBM binding z-score was 1.59.
CGAACTAGATCACCAGGACAGTGAAGAGGTTGGA was tested, and the PBM binding z-score was -0.702.
Sequence CGAACTAGGTCACCTGGACAGTGAAGAGGTTGGA has a PBM binding z-score of 1.79.
For ATATGTAGGTTAGGGTCTTTCAGAAAGTAGGGAA, the PBM binding z-score was 1.37.
Sequence CGAACTAGGTCAAAGGACAGTGGAAGGCGACGTA has a PBM binding z-score of 1.47.
Work on CGAACTAGGTCACCAGGACAGTGCAGAGGTTGGA yielded a PBM binding z-score of 1.76.
For CGAACTAGGTCAAAGGACAGTGATAGGCGACGTA, the PBM binding z-score was 1.64.
For ATATGTAGGTTAGTGTCATTCAGAAAGTAGGGAA, the PBM binding z-score was 1.41.
CGTACTAGGTCACCAGGACAGTGAAGAGGTTGGA gave a PBM binding z-score of 2.01.
ATATGTAGGTTAGGCTCATTCAGAAAGTAGGGAA was tested, and the PBM binding z-score was 0.129.
ATATGCAGGTTAGGGTCATTCAGAAAGTAGGGAA gave a PBM binding z-score of 4.2.
CGAACTAGGTCACCAGGAGAGTGAAGAGGTTGGA showed a PBM binding z-score of 1.33.
Work on CGAACTAGGTCAAATGACAGTGAAAGGCGACGTA yielded a PBM binding z-score of 2.29.
In the case of CGAACTAGGTCAAAGGACAGTGACAGGCGACGTA, the PBM binding z-score is reported as 1.88.
Work on ATAAGTAGGTTAGGGTCATTCAGAAAGTAGGGAA yielded a PBM binding z-score of 4.53.
CGAACTAGGTCACCAGGACAGTAAAGAGGTTGGA showed a PBM binding z-score of 1.93.
ATATGTAGGTGAGGGTCATTCAGAAAGTAGGGAA gave a PBM binding z-score of 3.43.
In the case of CGAACTAGGTCAGCAGGACAGTGAAGAGGTTGGA, the PBM binding z-score is reported as 0.384.
CGAACTAGGTCAAAGGACAATGAAAGGCGACGTA gave a PBM binding z-score of 1.92.
Work on CGATCTAGGTCAAAGGACAGTGAAAGGCGACGTA yielded a PBM binding z-score of 1.53.
ATATGTAGGTTAGAGTCATTCAGAAAGTAGGGAA was tested, and the PBM binding z-score was 1.02.
In the case of CGAACTAGGTCACCAGGACAGTGAAGAGGTTGGA, the PBM binding z-score is reported as 1.65.
ATATGTAGGCTAGGGTCATTCAGAAAGTAGGGAA showed a PBM binding z-score of 3.94.
CGAACTTGGTCACCAGGACAGTGAAGAGGTTGGA was tested, and the PBM binding z-score was -0.452.
ATATGTAGGTTAGGGGCATTCAGAAAGTAGGGAA gave a PBM binding z-score of 3.01.
Work on ATATGTAGGTTAGGGTCATTAAGAAAGTAGGGAA yielded a PBM binding z-score of 4.44.
With ATATGTAGGTTTGGGTCATTCAGAAAGTAGGGAA the PBM binding z-score was 2.49.
Sequence ATATGTAAGTTAGGGTCATTCAGAAAGTAGGGAA has a PBM binding z-score of 4.13.
Work on ATATGAAGGTTAGGGTCATTCAGAAAGTAGGGAA yielded a PBM binding z-score of 4.52.
CGAACTAGGTCAATGGACAGTGAAAGGCGACGTA gave a PBM binding z-score of 1.17.
Work on CGAACTAGGTAACCAGGACAGTGAAGAGGTTGGA yielded a PBM binding z-score of -0.525.
In the case of ATATGGAGGTTAGGGTCATTCAGAAAGTAGGGAA, the PBM binding z-score is reported as 4.8.
With CGAACTAGGTCACCAGGGCAGTGAAGAGGTTGGA the PBM binding z-score was 1.52.
CGAACTAGGTCACCAGGACATTGAAGAGGTTGGA was tested, and the PBM binding z-score was 1.82.
With CGAACTAGGTCAAAGGACAGCGAAAGGCGACGTA the PBM binding z-score was 1.94.
CGAACTAGGCCACCAGGACAGTGAAGAGGTTGGA gave a PBM binding z-score of -0.868.
With CGAACTAGGGCACCAGGACAGTGAAGAGGTTGGA the PBM binding z-score was -0.672.
CCAACTAGGTCACCAGGACAGTGAAGAGGTTGGA showed a PBM binding z-score of 1.91.
In the case of CGAACTAGGTCAAAGTACAGTGAAAGGCGACGTA, the PBM binding z-score is reported as 2.45.
